Assay results from the supplement of paper PMC6555819.

What was measured:
Assay in all cases: PBM binding z-score (relative to random genomic background probes); higher = stronger binding; sequences stand for … in GC…GCGATTGACAGCGTAGAATGAAGG
[1] = tested on: RARb homodimer (NR concentration 270 nM)
How it was run: (§1)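 Binding buffer was PBS pH 7.4 with 2% milk, 0.02% Triton X-100, 1 mM DTT, 0.2 mg/mL BSA and 0.4 mg/ml salmon testes DNA. In it, ligand-free nuclear receptor dimers were incubated 1 h on custom Agilent 4×180K protein-binding microarrays carrying double-stranded probes. Antibodies against each partner (one per run) detected binding, and z-scores were calculated against random background probes after regression normalization of scanned fluorescence.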

[2] = tested on: RARg:RXRa (NR concentration 270 nM, RXRa partner concentration 90 nM)
How it was run: as §1

[3] = tested on: RARg homodimer (NR concentration 270 nM)
How it was run: as §1

[4] = tested on: RXRa DBDmut IVT, anti-RXR (DBD mutation: RXRa K156A/R161A, NR concentration 90 nM)
How it was run: as §1

[5] = tested on: RXRa homodimer (NR concentration 180 nM)
How it was run: as §1

[6] = tested on: THRa:RXRa (NR concentration 90 nM, RXRa partner concentration 90 nM)
How it was run: as §1

[7] = tested on: THRa homodimer (NR concentration 90 nM)
How it was run: as §1

[8] = tested on: VDR homodimer (NR concentration 270 nM)
How it was run: as §1

Sequence | PBM binding z-score [1] | PBM binding z-score [2] | PBM binding z-score [3] | PBM binding z-score [4] | PBM binding z-score [5] | PBM binding z-score [6] | PBM binding z-score [7] | PBM binding z-score [8]
CCTACTGGGCCATTCAGAGGTCTTTGATCATATG | 0.406 | 0.221 | 0.17 | -0.165 | -0.258 | 0.0585 | -0.237 | -0.313
TCATATAGGTAAAGGTGAAAGTCGAACGATATGA | 1.71 | 1.65 | 1.43 | 0.845 | 2.33 | 1.38 | -0.106 | 0.236
ATCTCTAGGTAAAGATAGTTCAGTAAATGCAAAT | 1.08 | 0.439 | 0.876 | 0.336 | 0.446 | 0.803 | 0.595 | 0.651
TCATATAGGTAAATGCTAGGTGAATGTCCGATCT | 0.278 | 0.529 | 0.626 | 1.46 | 0.893 | 1.49 | 0.604 | 0.143
TCTAGCAGGCCAGAGGGTCACCCAAGAGGTACGG | 2.74 | 3.04 | 2.17 | -0.135 | 2.96 | 1.97 | 0.143 | 0.203
CAAACTAGGTCAATGTCAAAGTCGGTTTGTGCCA | 3.06 | 3.43 | 4.16 | 1.94 | 2.36 | 2.56 | 0.861 | 1.28
CCTACTGGGCCATTCAGACGTCATTGATCATATG | -0.514 | -0.25 | 0.169 | -0.119 | -0.341 | -0.533 | -0.741 | -0.378
CCGACTGGGGCAGCAAGGTTACCATACCATCCGG | 1.52 | 0.772 | 0.82 | -0.746 | 0.706 | 1.21 | 0.373 | 0.0128
GCTAGCATGCCATTTGGGTCACTCAATGACGGGC | 1.77 | 0.756 | 0.805 | -0.283 | 0.99 | 1.69 | 0.874 | 0.0275
ATCTCTAGGTAAAGTTCAGTGACAGATCGATAGA | 2.63 | 1.99 | 2.63 | 1.51 | 1.39 | 1.31 | 0.436 | 2.61
CAGCCTAGGTCAGGGCCCGTATAGGAGGAACGTT | 2.26 | 2.9 | 3.84 | -0.894 | 1.46 | 1.73 | 0.213 | -0.478
CAGCCAAGGTCAGGGCCAGTATAGGAGGAACGTT | 3.64 | 4.92 | 5.59 | 1.64 | 4 | 3.36 | 1.78 | 0.93
TTACCAAGGTGAACGTCGTTGATCCCTCTGTAGA | 0.909 | 0.602 | 0.629 | -0.298 | 1.19 | 2.32 | 0.991 | -0.626
TCTCGGTGGACACGAAGGTCAGAGCTTTCCAGAG | 3.04 | 2.19 | 1.97 | 0.131 | 1.55 | 1.39 | -0.0519 | -0.0711
TCTATTAGTTGATTAGGGCAACCTAAACAGCGGA | 0.947 | 0.824 | 0.799 | 0.995 | 0.669 | 0.862 | 0.4 | 0.145
CTTAGCAGGCCAGGGTCACTCAAGCATTTCGCTT | 2.87 | 2.99 | 2.53 | 0.934 | 3.39 | 2.93 | 1.32 | 1.28
ACAGACAGGTGAGTTAAGGTAACTCAGCTGGACG | -0.0673 | 0.439 | 0.59 | -0.352 | 0.374 | 4.35 | 1.8 | -0.547
ATCGAAAGGTCCAGGTGAGTATAGAGAAAGGGAA | 0.976 | 0.8 | 0.946 | 0.31 | 0.494 | 0.94 | 0.905 | 0.121
CCGACCGGGGCAAGGTTACCATAACGCACAGCCA | 1.54 | 1.65 | 1.73 | -0.596 | 1.39 | 1.64 | 0.837 | 0.12
ACTAGTAGTTGACTTAGGGCAACCGATACGACGC | 0.773 | 0.36 | 0.487 | -0.14 | 0.393 | 1.44 | -0.151 | -0.0873
CCTACTGGGCCAAAAGTCATTGATTCCAATGCTC | 0.0261 | 0.13 | 0.053 | 0.0698 | 0.153 | -0.256 | -0.418 | -0.212
CGAACTAGGTCATCAAGGACAGTGAATACATTGA | 3.18 | 3.95 | 4.85 | 1.92 | 2.67 | 3.87 | 2.11 | 1.83
CGAACTCGGTCAGAACAGGACAGTGAAGGATGAT | 1.03 | 1.4 | 1.81 | 0.172 | 0.348 | 1.78 | -0.368 | 0.368
ATCGAAAGGTCGAAGGTGTGTATACCCACCCGAA | 2.15 | 3.83 | 3.73 | 0.844 | 4.12 | 1.6 | -0.397 | 0.639
AGAACGAGGGCACGATGAGTTGATAGCAGAGTAG | 1.22 | 2.18 | 2.42 | 1.77 | 1.57 | 2.03 | 0.236 | 1.66
ACAGACAGGTGAGCGAAGGTAACTCAGCTGGACG | 0.0254 | 0.199 | 0.463 | -0.651 | 0.258 | 1.74 | -0.377 | -0.771
CCAGACAGGTGAAATGTAACTCAGTCTGGTACGC | -0.215 | 0.487 | 0.478 | 0.261 | 0.624 | 0.0453 | -0.307 | -0.0884
TGAATGAGATTATAAGATCAGGGAACGTTGCAAA | -1.01 | -0.048 | 0.172 | -1.08 | -0.35 | -0.424 | -1.28 | -0.262
ACAGACAAGTGAGTGAAGGTAACTCAGCTGGACG | -0.464 | -0.0696 | 0.0663 | -0.283 | -0.0064 | -0.0405 | -0.435 | -0.445
